The record followed here is PubChem BioAssay (NCI).

Common to all, as to assay: NCI-60 one-dose screen, 48 h (100 = growth as untreated, 0 = no growth, -100 = all killed)
One experiment concerns HCT-15 colon. As to conditions: 10 µM unless noted.
In the next experiment the test system is HT29 colon. Particulars: 10 µM unless noted.
The next experiment deals with SNB-75 CNS. Particulars: 10 µM unless noted.
The test system of a further experiment is SNB-19 CNS. As to conditions: 10 µM unless noted.
Another experiment deals with U251 CNS. Particulars: 10 µM unless noted.
The subject of a further experiment is PC-3 prostate. Particulars: 10 µM unless noted.
The test system of the next experiment is SK-MEL-5 melanoma. As to conditions: 10 µM unless noted.
The next experiment deals with LOX IMVI melanoma. As to conditions: 10 µM.
The next experiment deals with SK-MEL-28 melanoma. Particulars: 10 µM unless noted.
In a further experiment the test system is SK-MEL-2 melanoma. As to conditions: 10 µM unless noted.
A further experiment deals with EKVX NSCLC. As to conditions: 10 µM unless noted.
The subject of the next experiment is SN12C renal. As to conditions: 10 µM unless noted.
The next experiment relates to UO-31 renal. As to conditions: 10 µM unless noted.
The test system of a further experiment is TK-10 renal. As to conditions: 10 µM unless noted.
For the next experiment, the system named is ACHN renal. As to conditions: 10 µM unless noted.
The test system of the next experiment is A498 renal. As to conditions: 10 µM unless noted.
The next experiment relates to CCRF-CEM leukemia. As to conditions: 10 µM unless noted.
In another experiment the test system is MOLT-4 leukemia. Particulars: 10 µM unless noted.
In a further experiment the test system is CAKI-1 renal. Particulars: 10 µM unless noted.

Compounds without any hit were thinned out: in the full panel of roughly 83,000, 20% have a hit.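 Method: cells in 96-well plates; compound added at one concentration; 48 h incubation; percent growth measured; values under 10 scored active.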 Unmarked numbers belong to inactive results. Activity calls are given as the source filed them.

For `Oc1ccc(CCC2CCNc3ccccc32)cc1` (stereo unspecified), the growth in the experiment on HCT-15 colon was 83.2%; with HT29 colon it was 93.7%; in the experiment with SNB-75 CNS, 76.6%; in the experiment with SNB-19 CNS it was 87.2%; in the experiment with U251 CNS, 71.5%; in the experiment on PC-3 prostate, 60.7%. The growth in the experiment on SK-MEL-5 melanoma was 58%; in the experiment with LOX IMVI melanoma it was 81.1%; with SK-MEL-28 melanoma, 94.4%; with SK-MEL-2 melanoma, 86.7%; in the experiment with EKVX NSCLC, 53.5%; with SN12C renal, 86%. Also, the growth with UO-31 renal was 78.9%; in the experiment with TK-10 renal, 93.2%; in the experiment with ACHN renal, 66.9%; in the experiment with A498 renal it was 69.2%; in the experiment with CCRF-CEM leukemia it was 69.1%; with MOLT-4 leukemia it was 84.8%.
In the case of `CCOC(=O)c1cc(Cl)c(O)c(Cl)c1`, the growth is 104% with HCT-15 colon; 103% in the experiment with HT29 colon; 103% in the experiment on SNB-75 CNS; 106% in the experiment on SNB-19 CNS; 104% in the experiment with U251 CNS; 101% with PC-3 prostate. Moreover, the growth was 102% in the experiment on SK-MEL-5 melanoma; 102% in the experiment on LOX IMVI melanoma; 106% in the experiment on SK-MEL-28 melanoma; 106% in the experiment with SK-MEL-2 melanoma; 109% in the experiment on EKVX NSCLC; 107% in the experiment with SN12C renal. Besides, the growth in the experiment with UO-31 renal is 92.3%; with TK-10 renal it was 108%; with ACHN renal it was 103%; in the experiment on CAKI-1 renal, 109%; in the experiment on A498 renal, 104%; with CCRF-CEM leukemia, 90.8%. Further, in the experiment with MOLT-4 leukemia, the growth is 89.6%.
As for `CC(=O)Nc1ccc(O)c(C)c1`, the growth is 118% with HCT-15 colon; 98.4% in the experiment with HT29 colon; 95.4% in the experiment with SNB-75 CNS; 104% in the experiment on SNB-19 CNS; 92.5% in the experiment on U251 CNS; 87% in the experiment with PC-3 prostate. Moreover, the growth was 100% in the experiment on SK-MEL-5 melanoma; 95.4% with LOX IMVI melanoma; 103% with SK-MEL-28 melanoma; 104% in the experiment on SK-MEL-2 melanoma; 112% in the experiment with EKVX NSCLC; 102% in the experiment on SN12C renal. The growth in the experiment on UO-31 renal was 95.1%; in the experiment with TK-10 renal it was 93.2%; with ACHN renal, 99.4%; in the experiment on CAKI-1 renal, 97.5%; with CCRF-CEM leukemia it was 95.4%; in the experiment on MOLT-4 leukemia it was 85.2%.
Turning to `COc1cc(C(=O)NC(=S)NCc2ccncc2)cc(OC)c1OC`, the growth in the experiment with HCT-15 colon is 95.5%; in the experiment with HT29 colon, 89.2%; with SNB-75 CNS it was 92.5%; in the experiment with SNB-19 CNS it was 106%; in the experiment on U251 CNS it was 98.7%; in the experiment on PC-3 prostate it was 95.9%. In addition, the growth in the experiment with SK-MEL-5 melanoma is 90.3%; in the experiment on LOX IMVI melanoma, 97.7%; in the experiment with SK-MEL-2 melanoma it was 89.5%; in the experiment on EKVX NSCLC, 99.4%; in the experiment with SN12C renal, 102%; in the experiment on UO-31 renal, 77.4%. For the same compound, the growth in the experiment on TK-10 renal was 103%; in the experiment with ACHN renal, 94.2%; with CAKI-1 renal, 91.4%; in the experiment with CCRF-CEM leukemia it was 99.5%; in the experiment on MOLT-4 leukemia it was 86.1%.
With `CC1(C)OC(=O)CC1=O`, the growth was 110% in the experiment on HCT-15 colon; 93.5% in the experiment on HT29 colon; 93.5% with SNB-75 CNS; 105% in the experiment on SNB-19 CNS; 83.2% with U251 CNS; 81.5% in the experiment on PC-3 prostate. Further, the growth was 98.7% with SK-MEL-5 melanoma; 96.9% with LOX IMVI melanoma; 109% with SK-MEL-28 melanoma; 90.9% with SK-MEL-2 melanoma; 96.8% in the experiment on EKVX NSCLC; 105% in the experiment with SN12C renal. Also, the growth in the experiment with UO-31 renal is 92.9%; with TK-10 renal it was 87%; in the experiment on ACHN renal, 101%; with CAKI-1 renal it was 90.4%; with CCRF-CEM leukemia, 89.3%; in the experiment with MOLT-4 leukemia, 85.1%.
Take `CC(=O)C[n+]1ccc(C)cc1Sc1ccccc1C`: the growth was 97.1% in the experiment with HCT-15 colon; 99.1% in the experiment with HT29 colon; 76% in the experiment with SNB-75 CNS; 91.1% in the experiment on SNB-19 CNS; 93.3% in the experiment on U251 CNS; 91.8% in the experiment on PC-3 prostate. The growth in the experiment with SK-MEL-5 melanoma is 92%; with LOX IMVI melanoma, 86.6%; in the experiment on SK-MEL-28 melanoma, 104%; in the experiment on SK-MEL-2 melanoma, 127%; in the experiment with EKVX NSCLC it was 103%; with UO-31 renal it was 78.5%. For the same compound, the growth is 106% with TK-10 renal; 97.1% with ACHN renal; 102% with CAKI-1 renal; 127% in the experiment on A498 renal; 1.97% (active) in the experiment with CCRF-CEM leukemia; 54.7% with MOLT-4 leukemia.
As to `COC(CCCl)c1ccc(Cl)cc1` (stereo unspecified), the growth in the experiment on HCT-15 colon was 98.3%; in the experiment on HT29 colon it was 93.6%; in the experiment with SNB-75 CNS, 84.4%; with SNB-19 CNS it was 110%; with U251 CNS, 93.3%; with PC-3 prostate, 108%. For the same compound, the growth in the experiment with SK-MEL-5 melanoma is 101%; with LOX IMVI melanoma it was 101%; in the experiment on SK-MEL-28 melanoma it was 106%; in the experiment on SK-MEL-2 melanoma, 83.5%; with SN12C renal it was 106%; in the experiment on UO-31 renal, 84.5%. Also, the growth in the experiment with TK-10 renal was 86.3%; in the experiment with ACHN renal, 88.9%; in the experiment with CAKI-1 renal it was 101%; in the experiment with A498 renal, 109%; in the experiment with MOLT-4 leukemia it was 95%.
For `C=C1C(=O)C2CCN1CC2`, the growth in the experiment with HCT-15 colon was 105%; in the experiment with HT29 colon it was 89.8%; in the experiment on SNB-75 CNS, 89.2%; in the experiment with SNB-19 CNS, 105%; in the experiment with U251 CNS, 100%; in the experiment on PC-3 prostate, 101%. For the same compound, the growth in the experiment on SK-MEL-5 melanoma was 104%; in the experiment with LOX IMVI melanoma it was 98.9%; in the experiment on SK-MEL-28 melanoma it was 95.6%; with SK-MEL-2 melanoma, 105%; in the experiment with EKVX NSCLC, 103%; with SN12C renal it was 101%. Further, the growth with UO-31 renal is 89.1%; with TK-10 renal, 99.9%; in the experiment on ACHN renal, 86.8%; in the experiment on CAKI-1 renal, 92%; with A498 renal, 97.6%; in the experiment with MOLT-4 leukemia, 78.2%.
As to `O=C(NCc1ccccc1)c1cccc([N+](=O)[O-])c1`, the growth in the experiment on HCT-15 colon was 104%; with HT29 colon, 97.8%; in the experiment with SNB-75 CNS, 101%; in the experiment on SNB-19 CNS, 95.1%; with U251 CNS, 89.1%; in the experiment on PC-3 prostate it was 88.9%. In addition, the growth in the experiment on SK-MEL-5 melanoma is 103%; in the experiment with LOX IMVI melanoma, 105%; with SK-MEL-28 melanoma, 114%; in the experiment on SK-MEL-2 melanoma, 104%; in the experiment on EKVX NSCLC, 102%; in the experiment with UO-31 renal, 70.1%. Moreover, the growth with TK-10 renal is 99.6%; in the experiment on ACHN renal, 102%; in the experiment on CAKI-1 renal, 102%; with A498 renal, 82.3%; with CCRF-CEM leukemia, 90.9%; with MOLT-4 leukemia, 102%.
